Screening results from PubChem.
PAD4 FP inh: human PAD4 inhibitors, primary screen, biochemical, fluorescence polarization, 1536-well format; Protein-arginine deiminase type-4 (Homo sapiens), Q9UM07; recombinant PAD4, RCA probe fluorescence polarization; inhibition, % at 6.36 µM; 330,000 tested, 0.41% active; AID 485272, 2010;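 active means percent inhibition above a cutoff equal to the mean of all tested compounds plus 3 SD, cut at about 15% in these data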
Target sequence (Q9UM07 whole entry, looked up): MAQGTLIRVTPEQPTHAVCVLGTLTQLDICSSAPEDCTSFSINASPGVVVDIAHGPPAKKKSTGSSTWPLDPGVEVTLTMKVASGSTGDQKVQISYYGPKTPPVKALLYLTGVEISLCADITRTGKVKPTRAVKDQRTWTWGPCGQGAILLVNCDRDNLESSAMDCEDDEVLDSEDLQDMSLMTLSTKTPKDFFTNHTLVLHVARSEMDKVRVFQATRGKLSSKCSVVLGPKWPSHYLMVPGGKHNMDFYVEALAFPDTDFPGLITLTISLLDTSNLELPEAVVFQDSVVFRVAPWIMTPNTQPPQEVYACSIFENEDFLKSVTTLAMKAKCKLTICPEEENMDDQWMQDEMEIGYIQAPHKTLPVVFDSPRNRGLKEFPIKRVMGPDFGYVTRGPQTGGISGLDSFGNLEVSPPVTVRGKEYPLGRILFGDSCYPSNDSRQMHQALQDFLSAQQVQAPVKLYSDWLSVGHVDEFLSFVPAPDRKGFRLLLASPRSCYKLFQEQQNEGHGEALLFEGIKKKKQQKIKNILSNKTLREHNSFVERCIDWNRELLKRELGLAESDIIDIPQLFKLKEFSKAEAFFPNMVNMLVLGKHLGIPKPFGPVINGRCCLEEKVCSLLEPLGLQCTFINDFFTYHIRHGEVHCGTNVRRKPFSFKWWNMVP
PME-1 inh: PME-1 inhibitors via competitive probe labeling, primary screen, biochemical, fluorescence polarization, FP-Rh probe, HTS | recombinant PME-1 | inhibition, % at 5.9 µM | AID 2130, 2009 | 320,000 tested, 0.53% active;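 active means inhibition above the campaign mean of all compounds plus 3 SD, cut at about 26% in these data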;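 further: competitive labeling of PME-1 active site by serine hydrolase directed probe; inhibitors block probe labeling so polarization falls and inhibition rises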
PRMT1 FP inh: PRMT1 methyltransferase inhibitors, primary screen, biochemical, fluorescence polarization; recombinant PRMT1, activity-based probe fluorescence polarization; inhibition, % at 2.79 µM; 370,000 tested, 1.3% active; AID 652257, 2013;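 active means inhibition above about 21% made by adding two undisclosed values, limit read from the data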
Fam108B counter: mouse Fam108B serine hydrolase inhibitors, primary screen, counter-screen for RBBP9 inhibitor project, biochemical, fluorescence polarization | 300,000 tested, 0.33% active | inhibition, % at 9.51 µM | recombinant Fam108B, FP-Rh probe fluorescence polarization;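 active means inhibition above the screen mean inhibition plus 3 SD, computed separately per campaign, cut at about 18% in these data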;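 further: inhibitors lower polarization as less probe binds the enzyme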
TCR CD3 inh: inhibitors of human TCR-CD3 interaction, primary screen, biochemical, fluorescence, TAMRA-labeled TCR probe; T-cell receptor (TCR); inhibition, % at 9.4 µM; 360,000 tested, 0.37% active; AID 651800, 2012; in the data active means inhibition above about 19%;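 further: recombinant mutant TCR 2C K166C tagged with TAMRA read by polarization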
SIAE primary: human SIAE inhibitors, primary screen, biochemical, fluorescence polarization, FP-Rh probe, 1536-well HTS; Sialate O-acetylesterase (Homo sapiens), Q9HAT2; inhibition, % at 9.66 µM; AID 1053197, 2014; 370,000 tested, 0.69% active; SIAE FP-Rh probe binding;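 active means inhibition above a cutoff: mean of compounds within the control limits plus 3 SD of those, cut at about 17% in these data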
SIAE confirm: human SIAE inhibitors, retest, confirmation, biochemical, fluorescence polarization, FP-Rh probe, triplicate. inhibition, % at 9.66 µM. SIAE FP-Rh activity-based probe. shares compounds with SIAE primary. AID 1117263, 2014. 2,300 tested, 13% active;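 active means mean inhibition of the replicates above the hit cutoff set in the primary screen, cut at about 17% in these data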;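 further: inhibitors lower polarization as more probe stays unbound to SIAE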
A number is an active result; - = inactive; . = no result shown. Rows were chosen to be rich in hits. Some 2.6% of all compounds tested hit in one or more screens of this group.

SMILES | PAD4 FP inh | PME-1 inh | PRMT1 FP inh | Fam108B counter | TCR CD3 inh | SIAE primary | SIAE confirm
COc1ccc(OC)c(NC(=O)CNC(=O)Cn2cnc3sc(C)cc3c2=O)c1 | - | - | - | - | - | - | .
CC(=O)OC12CCCN(C1)/C(=C/c1ccccc1)C2 (centres undefined) | . | . | - | . | . | - | .
CCOc1ccc(-n2c(C)cc(/C=N/NC(=O)C(N)=O)c2C)cc1 | - | - | - | - | - | 20 | -
Cc1cc(C)c(OCC(=O)OCC(=O)N2CCN(C(=O)c3ccco3)CC2)c(C)c1 | - | - | - | - | - | 18.4 | -
CCCC[C@H](C(=O)N(CC)c1ccccc1)[C@@H](O)c1ccc(C(C)=O)cc1 | . | . | - | . | . | - | .
CC(CCc1ccccc1)NC(=O)CSc1cccc[n+]1[O-] (centres undefined) | - | - | - | - | - | 19 | -
Clc1ccc(SCc2csc(N3CCOCC3)n2)cc1 | - | - | - | - | - | 18.0 | -
COCCCn1c(=NC(=O)c2ccncc2)c(C#N)cc2c(=O)n3cccc(C)c3nc21 | - | - | - | - | - | - | .
CCN(CC)CCCN(C(=O)c1ccc(F)cc1)c1nc(-c2ccc(OC)cc2)cs1 | - | - | - | - | - | 24 | -
COc1ccc2nc(C(c3ccc(C)cc3)n3c(-c4ccccc4Br)nc4ccccc43)[nH]c2c1 (centres undefined) | . | . | - | . | - | 27 | -
O=C(CNS(=O)(=O)c1ccc(F)cc1)N1CCN(c2ccccn2)CC1 | . | . | - | . | . | - | .
Cc1ccc(CNC(=O)[C@H]2O[C@@H](n3cnc4c(N)ncnc43)[C@H](O)[C@@H]2O)o1 | . | . | - | . | - | 17 | 20
CCN(CCO)C(=O)c1ccc2nc(Cc3ccc(OC)cc3)oc2c1 | - | - | - | - | - | 24 | -
Cc1ccc(S(=O)(=O)Nc2nc(C)c(NC(=O)Nc3ccc(Cl)cc3Cl)s2)cc1 | - | - | - | - | - | 35 | 29
CCOC(=O)N1CCN(C(=O)C[C@@H]2C(=O)N(Cc3ccc(OC)cc3)/C3=C/CCCCC[C@@]32C(=O)OCC)CC1 | . | . | - | . | . | - | .
O=C(Nc1ccc(F)cc1F)Nc1csc2ccccc12 | - | - | - | - | - | - | .
COC(=O)C(Cc1c[nH]c2ccccc12)NC(=O)c1ccc2nc[nH]c2c1 (centres undefined) | . | . | - | . | - | - | .
Clc1cccc(C2Nc3cccc4cccc(c34)N2)c1 | - | - | - | - | - | - | .
O=C(NNC(=S)NC(=O)c1ccccc1)c1cccc([N+](=O)[O-])c1 | - | - | - | - | - | - | .
CCn1c(COc2ccc(Cl)cc2)nnc1SCC(=O)Nc1ccccc1-c1ccccc1 | . | . | - | . | . | - | .
Cn1c(SCC(=O)Nc2ccccc2-c2ccccc2)nnc1-c1cnccn1 | . | . | - | . | . | - | .
CCCCC(=O)NCCNC(=O)c1cc(OCC(F)(F)F)ccc1OCC(F)(F)F | - | - | - | - | - | 26 | -
COc1ccc(CSc2nnc(SCC(=O)Nc3ccc(S(N)(=O)=O)cc3)s2)cc1 | . | . | - | . | . | - | .
COc1ccccc1N1C(=O)CC(Sc2nc(C)cc(C)n2)C1=O (centres undefined) | - | - | - | - | - | - | .
CSCC[C@H](NC(=O)[C@@H]1Cc2ccccc2CN1)C(=O)Nc1ccc2c(c1)OCO2 | - | - | - | - | - | 17.6 | -
SMILES | PAD4 FP inh | PME-1 inh | PRMT1 FP inh | Fam108B counter | TCR CD3 inh | SIAE primary | SIAE confirm
CCCOc1ccc(OCCN2CCCC(C)C2)cc1 (centres undefined) | - | - | - | - | - | 20 | -
NNC(=O)c1ccc2nc(-c3ccc(Br)cc3)cn2c1 | - | - | - | - | - | - | .
COC(=O)C1=NN(C(=O)c2cccc(Cl)c2)C(O)(C(C)(C)C)C1 (centres undefined) | - | - | - | - | - | 24 | -
CCCN(CC1CC1)C(=O)c1ccc(CNC(=O)c2cccc(Br)c2)cc1 | . | . | - | . | . | - | .
N#C/C(=C/c1ccc(N2CCCCC2)o1)C(=O)Nc1ccc2ccccc2c1 | . | . | - | . | - | 21 | -
O=C(NNc1nc2ccccc2o1)c1ccccc1 | - | - | - | - | - | 18 | -
COc1ccc(C(=O)C[n+]2ccccc2/C=N/O)cc1 | - | - | - | - | - | 18.2 | -
CC(C)N1CCCCC(NC(=O)Cc2ccccc2)C1=O (centres undefined) | . | . | - | . | . | - | .
O=C(OCC(=O)c1c[nH]c2ccccc12)c1cccc([N+](=O)[O-])c1 | - | - | - | . | - | 21 | -
COc1cccc(-c2cc(CNC(=O)[C@H]3O[C@@H](n4cnc5c(N)ncnc54)[C@H](O)[C@@H]3O)no2)c1 | . | . | - | . | - | 20 | 25
CCOc1ccc(S(=O)(=O)NCCC(=O)OCN2C(=O)c3ccccc3C2=O)cc1 | - | - | - | - | - | 18 | -
O=C(COC(=O)c1cccnc1)c1ccc(Cl)cc1 | - | - | - | - | - | 18 | -
CC1(OC(=O)c2cccs2)C(=O)C=C2C=C(C3CC3)OC=C2C1=O (centres undefined) | - | - | - | - | - | - | .
NC(=O)c1cccc2ccccc12 | - | - | - | - | - | - | .
NC(=O)c1ncn([C@@H]2O[C@H](C(=O)N3CCCN(Cc4ccccc4F)CC3)[C@@H](O)[C@H]2O)n1 | . | . | - | . | - | 80 | 88
CCCCNC(=O)C[C@@H]1C(=O)N(CCc2ccc(Cl)cc2)C2=CCCCC[C@]21C(=O)OC | . | . | - | . | . | - | .
CCNC(=S)N1CCc2cc(OC)c(OC)cc2C1COc1ccc(OC)cc1 (centres undefined) | - | - | - | - | - | - | .
O=C(C1CCCN(S(=O)(=O)c2ccccc2F)C1)N1CCN(Cc2ccccc2)CC1 (centres undefined) | . | . | - | . | . | - | .
O=C(N1CCC(n2nc(-c3ccccc3)oc2=O)CC1)C1(c2ccccc2)CCCC1 | . | . | - | . | . | - | .
O=C(NCCCc1ccccc1)[C@H](Cc1c[nH]c2ccccc12)NC1(C(=O)NCCc2c[nH]c3ccccc23)CCC1 | . | . | - | . | . | - | .
CCN(CCn1cccn1)C(=O)c1cc(COc2c(F)cccc2F)on1 | - | - | - | - | - | 46 | -
Cc1ccc(Cl)cc1NC(=O)CN1C(=O)NC2(CCCCCC2)C1=O | - | - | - | . | - | 45 | -
